# Measured values reported in PubChem BioAssay AID651956 (Broad Institute, 2012).
# Potency and affinity values are given separately. Records with an inconclusive call do not appear. A number with no mark means an inactive call.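 How the source made its calls: active means in every test run, a fitted half-maximal concentration for signal decrease at or below twice the highest tested concentration; inconclusive means runs disagree, flat 30 to 70% decrease, or poor fit; inactive means the rest.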
# Assay: activation of miR-122 Renilla sensor silencing – cell-based, Huh7 psiCHECK-miR122, Renilla luciferase, cherry-picked, dose response (AID 651956);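 further: 0% = median neutral control wells and -100% = median positive control wells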
# Conditions: Huh7 psiCHECK-miR122 Renilla luciferase reporter, 48 h; series mostly up to 35 µM; activity change, negative = signal decrease: at the top concentration
row,Compound,"activity change, negative = signal decrease"
1,CCCNC(=O)C[C@@H]1CC[C@H]2[C@@H](COc3ccc(NC(=O)c4ccc(C(F)(F)F)cc4)cc3C(=O)N2C)O1,-37%
2,C/C=C/c1ccc([C@H]2[C@@H](CO)N(Cc3ccccn3)[C@@H]2CNC(=O)CC)cc1,-23.6% [at 30 µM]
3,CNC(=O)C[C@@H]1CC[C@@H]2[C@@H](COc3ccc(NC(=O)Cc4cccs4)cc3C(=O)N2C)O1,-28.9%
